High-throughput results as filed in PubChem BioAssay.
Most compounds without a hit are left out; they make up all but 4.3% or so of the library.
esBAF inh – SWI/SNF esBAF complex inhibition | mouse ES cells, Bmi1-luciferase knock-in reporter, 24 h; 100% = twice the neutral-well signal | reporter increase, % at 12.5 µM | 350,000 tested, 2% active; in the data active = activation above about 40%; inconclusive = no clear call, values can overlap the other calls;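 also: a rise in the Bmi1 reporter signal indicates esBAF inhibition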
FGF22 binding – binders of recombinant human FGF22 by thermal shift; 340,000 tested, 1.5% active; AID 651658; SYPRO orange fluorescence; percent of sucrose octasulfate shift, DMSO zero; activity (Tm shift, normalised), % at 9.99 µM;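 active = mean Tm shift, scaled 0 neutral to 100 positive control, at about 1.3% or above, every replicate too, limit read from the data; inconclusive = no clear call, values can overlap the other calls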
Target sequence (Q9HCT0 whole entry, looked up): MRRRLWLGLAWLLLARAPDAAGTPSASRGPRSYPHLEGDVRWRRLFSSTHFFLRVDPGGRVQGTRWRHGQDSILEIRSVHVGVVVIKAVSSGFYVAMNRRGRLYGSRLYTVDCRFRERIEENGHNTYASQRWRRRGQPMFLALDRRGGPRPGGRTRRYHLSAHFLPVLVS
AF4-AF9 inh – MLL-AF4/AF9 protein interaction inhibition | AlphaScreen, biotin-AF4 peptide binding to FLAG-AF9 | inhibition, % at 10 µM | 350,000 tested, 0.47% active | AID 651704;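 active = every replicate reaching a set inhibition limit, whatever the replicate mean, cut at about 25% in these data; inconclusive = mean inhibition reaches that limit but some replicates miss it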
Target sequence (P42568 whole entry, looked up): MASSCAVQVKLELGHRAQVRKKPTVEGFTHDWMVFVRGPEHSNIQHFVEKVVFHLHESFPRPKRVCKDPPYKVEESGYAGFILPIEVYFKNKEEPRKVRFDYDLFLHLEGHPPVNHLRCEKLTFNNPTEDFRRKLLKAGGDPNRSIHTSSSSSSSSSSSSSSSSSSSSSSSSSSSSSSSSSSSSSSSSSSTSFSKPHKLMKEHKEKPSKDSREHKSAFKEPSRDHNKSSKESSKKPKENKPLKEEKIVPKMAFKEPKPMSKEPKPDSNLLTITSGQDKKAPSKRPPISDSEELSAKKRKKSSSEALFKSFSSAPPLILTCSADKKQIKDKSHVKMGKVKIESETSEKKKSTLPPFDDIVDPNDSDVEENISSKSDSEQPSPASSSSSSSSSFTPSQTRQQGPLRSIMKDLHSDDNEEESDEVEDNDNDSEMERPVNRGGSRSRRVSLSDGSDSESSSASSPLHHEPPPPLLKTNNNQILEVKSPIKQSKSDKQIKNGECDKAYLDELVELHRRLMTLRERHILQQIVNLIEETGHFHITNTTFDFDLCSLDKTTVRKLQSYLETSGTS
MITF TRPM1 HTS – increases MITF-driven TRPM1 promoter luciferase signal; SK-MEL-5 TRPM1-promoter luciferase, 24 h; % of positive control, neutral wells = 0; activation, % at 12.5 µM; 300,000 tested, 0.75% active; AID 588334;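 active = mean activation of at least 80% with every replicate also reaching 80%; inconclusive = mean reaches 80% but some replicate falls short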
Wnt act – Wnt/beta-catenin pathway activation; Wnt/beta-catenin reporter cell assay, activator, plate reader; activation, % at 9.35 µM; 300,000 tested, 1.2% active; AID 743398; in the data active = activation above about 30%, passing the limit was not always enough; inconclusive = no clear call, values can overlap the other calls
SMARCA2 activ – activators of SMARCA2 function. MG213 cells, MMTV-luciferase reporter, dexamethasone, overnight. activation, % at 9.1 µM. 370,000 tested, 1% active. AID 652017; in the data active = activation above about 7.8%
SMARCA2 conf – SMARCA2 activation, confirmation screen | MG213 cells, MMTV-luciferase with dexamethasone, luminescence, overnight; MG213 cells expressing E1A, Rb sequestered; DMSO wells 0%, reference activator 100% | shares compounds with SMARCA2 activ | activation, % at 9.1 µM | 3,500 tested, 30% active;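 active = activation above its plate's cutoff, the mean activation of tested wells plus 3 SD, cut at about 7.9% in these data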
GAL4-VP16 Luc – GAL4-VP16 reporter activation counter-screen; shares compounds with SMARCA2 activ; HEK293 GAL4-VP16 pG5luc reporter, luciferase luminescence; scaled: DMSO wells 0%, SAHA wells 100%; activation, % at 9.1 µM; 3,500 tested, 41% active;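 active = activation above the solvent-only control well mean plus 3 SD, averaged across control plates, cut at about 5.2% in these data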
Each line names hits and unclear results; the compound was inactive in the other large screens (follow-up assays come after a bar, where shown).

CCCCNc1ncnc2c1cnn2-c1ccc(Cl)cc1	SMARCA2 activ 10.5 | SMARCA2 conf inactive | GAL4-VP16 Luc 9.8
Cc1nn(-c2ccccc2)c(C)c1/C=N/NC(=O)c1cc(C2CC2)[nH]n1	none (no result: esBAF inh, FGF22 binding, AF4-AF9 inh, Wnt act)
O=C(/C=C/c1ccc2c(c1)OCO2)Nc1cccnc1	SMARCA2 activ 13 (no result: esBAF inh) | SMARCA2 conf inactive | GAL4-VP16 Luc 5.6
O=C(C[C@@H]1CC[C@@H](NC(=O)c2ccncc2)[C@H](CO)O1)NCCc1ccncc1	none (no result: MITF TRPM1 HTS, Wnt act, SMARCA2 activ)
CC(C(=O)OCC(=O)c1c(N)n(C)c(=O)n(C)c1=O)N1C(=O)c2ccccc2C1=O (stereo not drawn)	SMARCA2 activ 10.4 (no result: esBAF inh) | SMARCA2 conf inactive | GAL4-VP16 Luc inactive
CC(C)NC(=O)N[C@H]1CC[C@H](CC(=O)NCCCN(C)C)O[C@@H]1CO	none (no result: FGF22 binding, AF4-AF9 inh, MITF TRPM1 HTS, Wnt act, SMARCA2 activ)
c1cc(-c2cc3cc4c(cc3cn2)OCO4)cs1	esBAF inh 77, MITF TRPM1 HTS inconclusive, Wnt act 50, SMARCA2 activ 8.9 | SMARCA2 conf inactive | GAL4-VP16 Luc 7.9
Cn1c(N)c(C(=O)/C=C/c2ccccc2)c(=O)[nH]c1=O	SMARCA2 activ 12 (no result: esBAF inh) | SMARCA2 conf inactive | GAL4-VP16 Luc 9.4
Cc1ccsc1/C=N/NC(=O)c1sccc1C	SMARCA2 activ 10.8 (no result: FGF22 binding, AF4-AF9 inh) | SMARCA2 conf 12.0 | GAL4-VP16 Luc 11.0
Cc1ccc(NC(=O)CNC(=O)c2cccc(C)c2)nc1	SMARCA2 activ 8.4 | SMARCA2 conf inactive | GAL4-VP16 Luc inactive
Cn1cc(-c2nnc(-c3ccccc3)o2)c2ccccc21	Wnt act 42.0, SMARCA2 activ 13.1 (no result: FGF22 binding, AF4-AF9 inh) | SMARCA2 conf inactive | GAL4-VP16 Luc 7.2
COc1ccc(-c2cn3cc(C(=O)NN)ccc3n2)cc1	SMARCA2 activ 11 (no result: esBAF inh) | SMARCA2 conf 8.8 | GAL4-VP16 Luc 5.4
COc1ccc(S(=O)(=O)N[C@@H]2C=C[C@H](CC(=O)NCCc3ccncc3)O[C@H]2CO)cc1	none (no result: FGF22 binding, AF4-AF9 inh, MITF TRPM1 HTS, Wnt act, SMARCA2 activ)
Fc1cc(F)c2nc(N3CCCC3)sc2c1	SMARCA2 activ 8.4 (no result: esBAF inh) | SMARCA2 conf inactive | GAL4-VP16 Luc inactive
COC(=O)c1ccccc1NC(=O)N1CCc2ccc(NC(=O)c3ccccn3)cc2C1	esBAF inh inconclusive, SMARCA2 activ 8.1 | SMARCA2 conf inactive | GAL4-VP16 Luc 7.5
C[C@H](CO)N1C[C@H](C)[C@@H](CN(C)C(=O)C2CCC2)Oc2ncc(C3=CCCC3)cc2C1=O	none (no result: MITF TRPM1 HTS, Wnt act, SMARCA2 activ)
C[C@H](CO)N1C[C@H](C)[C@H](CN(C)Cc2ccc(C(=O)O)cc2)OCCCC[C@H](C)Oc2ccc(NC(=O)c3ccncc3)cc2C1=O	none (no result: MITF TRPM1 HTS, Wnt act, SMARCA2 activ)
CN1CCSc2ccc(C(=O)Nc3cc(F)ccc3F)cc21	MITF TRPM1 HTS 96.6, Wnt act 43.0, SMARCA2 activ 11.0 | SMARCA2 conf inactive | GAL4-VP16 Luc 12.2
CCCOc1ccc(-c2cn3ccccc3n2)cc1	FGF22 binding 43, SMARCA2 activ 8.2 (no result: esBAF inh) | SMARCA2 conf inactive | GAL4-VP16 Luc 9.7
Oc1cccc(Nc2ncnc3ccccc23)c1	SMARCA2 activ 8.1 (no result: esBAF inh) | SMARCA2 conf inactive | GAL4-VP16 Luc inactive
CCCCC#Cc1ccccc1COC[B-](F)(F)F	FGF22 binding 1.4, SMARCA2 activ 17 (no result: esBAF inh, MITF TRPM1 HTS) | SMARCA2 conf 7.9 | GAL4-VP16 Luc 5.9
COc1ccc(CN=Cc2c(O)[nH]c3ccccc23)cc1	none (no result: esBAF inh)
CC(=O)Nc1ccc(-c2cn3cc(C)ccc3n2)cc1	SMARCA2 activ 8.1 (no result: esBAF inh, FGF22 binding, AF4-AF9 inh, Wnt act) | SMARCA2 conf inactive | GAL4-VP16 Luc 11
CCCC(=O)Nc1ccc2c(c1)C(=O)N(C)C[C@@H](OC)[C@@H](C)CN(C)[C@@H](C)CO2	none (no result: MITF TRPM1 HTS, Wnt act, SMARCA2 activ)
O=C(NC1CCCCC1)N[C@H]1CC[C@@H](CCNS(=O)(=O)c2ccc(Cl)cc2)O[C@@H]1CO	none (no result: MITF TRPM1 HTS, Wnt act, SMARCA2 activ)
CCc1ccccc1-n1ncc(C(=O)Nc2ccc(OC)cc2)c1C	SMARCA2 activ 8.0 | SMARCA2 conf inactive | GAL4-VP16 Luc 12.4
CC(=O)N1[C@@H](CO)[C@@H](c2ccccc2)C12CN(C(=O)c1cnccn1)C2	none (no result: esBAF inh, MITF TRPM1 HTS, Wnt act, SMARCA2 activ)
Nc1nc(SCC(=O)Nc2ccccc2)[nH]c(=O)c1-c1ccccc1	none
CCN(CC)C(=S)SSC(=S)N(CC)CC	SMARCA2 activ 9.2 | SMARCA2 conf inactive | GAL4-VP16 Luc 7.0
CCc1c(O)nc(SCC(=O)NC(C)(C)C)n(-c2ccccc2)c1=O	SMARCA2 activ 8.1 (no result: FGF22 binding, AF4-AF9 inh) | SMARCA2 conf inactive | GAL4-VP16 Luc inactive
O=C(Nc1ccc2c(c1)CCC2)c1ccccc1Br	none (no result: esBAF inh)
CCc1nc(C)cc2c1sc1ccccc12	SMARCA2 activ 10.0 (no result: esBAF inh, MITF TRPM1 HTS) | SMARCA2 conf 11 | GAL4-VP16 Luc inactive
COc1ccc(OC)c2sc(NC(=O)C3=COCCO3)nc12	none
CCC(NC(=O)c1cccc2c1C(=O)N(Cc1cccnc1)C2)c1ccccc1 (stereo not drawn)	none (no result: esBAF inh, FGF22 binding, AF4-AF9 inh, MITF TRPM1 HTS, Wnt act)
CCOc1cc(C2C3=C(CC(C)(C)CC3=O)N(CCOC)C3=C2C(=O)CC(C)(C)C3)ccc1OC	none (no result: MITF TRPM1 HTS)
C/C(=N\NC(=O)c1ccc(F)cc1)c1cccc(NC(=O)c2cccc(F)c2)c1	none
C[C@@H]1CN([C@H](C)CO)S(=O)(=O)c2ccc(-c3ccncc3)cc2O[C@H]1CN(C)Cc1cccnc1	none (no result: MITF TRPM1 HTS, Wnt act, SMARCA2 activ)
Brc1ccc(-c2noc(COc3ccc4c(c3)CCC4)n2)o1	none (no result: MITF TRPM1 HTS)
COc1ccc2nc3sc(C(=O)N4CCN(C)CC4)cc3cc2c1	none (no result: FGF22 binding, AF4-AF9 inh, Wnt act)
Brc1ccc(/C=N/Nc2nc3ccccc3o2)cc1	esBAF inh inconclusive, MITF TRPM1 HTS 99.5, Wnt act 47.2, SMARCA2 activ 9.2 | SMARCA2 conf inactive | GAL4-VP16 Luc 13.7
CNC(C)C#Cc1ccc2c(=O)c3ccccc3oc2c1 (stereo not drawn)	esBAF inh 50.8, Wnt act 37.9, SMARCA2 activ 9.2 | SMARCA2 conf 12.6 | GAL4-VP16 Luc inactive
O=C(C[C@H]1CC[C@H]2[C@@H](COC[C@H](O)CN2CCc2ccccc2)O1)NCc1ccccc1	none (no result: MITF TRPM1 HTS, Wnt act, SMARCA2 activ)
N#Cc1ccc2sn(-c3ccccc3)c(=O)c2c1	SMARCA2 activ 12 (no result: MITF TRPM1 HTS) | SMARCA2 conf 7.9 | GAL4-VP16 Luc 11
